{"source": "PubChem BioAssay AID686979", "about": "(National Center for Advancing Translational Sciences (NCATS), 2013)", "note": "The whole screen tested about 420,000 compounds, of which about 50,000 (12%) were called active. Not shown: some 26% with an inconclusive outcome. The sample as a whole holds a higher share of actives than the screen did. Unmarked numbers belong to inactive results. Calls come from the whole dose curve; as a rule, active = well fitted inhibition curve with a large enough effect; inconclusive = small, poorly fitted or top-dose-only effect; inactive = flat fitted curve, though single readings scatter."}
{"assay": "qHTS for Inhibitors of human tyrosyl-DNA phosphodiesterase 1 (TDP1): qHTS in cells in presence of CPT; note: nearly all actives have a fitted effect of over 55% in size; note: potency is the fitted concentration of half-maximal effect; for activity change, negative = growth inhibition: % is set by controls: 0 for no effect and ±100 for the full control effect", "details": "chicken DT40 Tdp1-/-;hTDP1 cells + 20 nM CPT, ATP luminescence, 48 h; series mostly up to 46.2 µM; activity change, negative = growth inhibition: at the top concentration", "summary_of_the_method": "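Chicken DT40 Tdp1-/- cells complemented with human TDP1, 400 cells/well, exposed to compounds plus 20 nM camptothecin for at least 48 h at 37 C; viability read as ATP content by CellTiter-Glo luminescence.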", "units": {"activity change, negative = growth inhibition": "%"}}
{"compound": "Cc1cn(C)c(CC(=O)NCc2ccccc2)c1C(=O)O", "activity change, negative = growth inhibition": -2.5}
{"compound": "COc1ccc2[nH]c(C(=O)N/N=C/c3cc(OC)c(OC)c(OC)c3)cc2c1", "activity change, negative = growth inhibition": -44.3}
{"compound": "COc1ccc(C(=O)c2oc3ccc(Br)cc3c2NC(C)=O)cc1", "activity change, negative = growth inhibition": -24.2}
{"compound": "Cc1cccc(C)c1NC1=NC(=S)N(c2ccc(N(C)C)cc2)C1(C)C", "activity change, negative = growth inhibition": -23.1}
{"compound": "COc1cccc(NC(=O)N(Cc2cn(C)c3ccccc23)C2CCCCCC2)c1", "Potency": "5.8 µM (active)"}
{"compound": "Cc1cccc(N2CCN(c3c(CN4CCCC4)c(=O)oc4ccccc34)CC2)c1C", "activity change, negative = growth inhibition": -24.3}
{"compound": "COc1cc(OC)cc(C(=O)N[C@H](C(=O)Nc2nc3ccccc3[nH]2)C(C)C)c1", "Potency": "1.64 µM (active)"}
{"compound": "Cc1cc(O)c(C(c2ccccc2)N2CCN(c3ccccc3F)CC2)c(=O)n1Cc1ccco1", "note": "(configuration not stated)", "activity change, negative = growth inhibition": -9.48}
{"compound": "Cc1cnc(CN(C)C(=O)C2CCC(=O)N(CCc3cccc(F)c3)C2)[nH]1", "note": "(configuration not stated)", "activity change, negative = growth inhibition": 1.53}
{"compound": "Cc1ccc(NS(=O)(=O)c2ccc(N/N=C/c3ccccc3OCC(=O)O)c([N+](=O)[O-])c2)c(C)c1", "activity change, negative = growth inhibition": 1.01}
{"compound": "COc1ccc(C2=NOC(C(=O)NCc3ccco3)C2)cc1OC", "note": "(configuration not stated)", "Potency": "2.59 µM (active)"}
{"compound": "Cc1cccc(NC(=O)CN2CCN(CC(=O)NCC3(N4CCCCC4)CCCCC3)CC2)c1C", "activity change, negative = growth inhibition": -16.1}
{"compound": "COCCN(C(=O)COC(=O)Cc1cccc(OC)c1)c1c(N)n(Cc2ccccc2)c(=O)[nH]c1=O", "activity change, negative = growth inhibition": 0.869}
{"compound": "CCCN(CCC)C(=O)C1CCCN(c2ncnc3c2nc2n3CCCCC2)C1", "note": "(configuration not stated)", "Potency": "14.6 µM (active)"}
{"compound": "O=C1CCNCCN1[C@H](CO)Cc1ccccc1", "activity change, negative = growth inhibition": 0.73}
{"compound": "O=C(CCc1ccccc1Cl)Nc1ccc(S(=O)(=O)Nc2nccs2)cc1", "Potency": "inactive"}
{"compound": "O=S(=O)(c1ccc2nc(N3CCN(c4cccc(Cl)c4)CC3)ccc2c1)N1CCCCC1", "activity change, negative = growth inhibition": 4.01}
{"compound": "CCOc1ccc(C(O)Cn2c(=N)n(CCN3CCCCC3)c3ccccc32)cc1", "note": "(configuration not stated)", "Potency": "20.6 µM (active)"}
{"compound": "CC(C)N(c1ccccc1)c1ncnc(NCCC(=O)O)c1[N+](=O)[O-]", "activity change, negative = growth inhibition": -14.3}
{"compound": "CCOC(=O)N1CCN(C(=O)CSc2nc(=O)n3cccc(C)c3n2)CC1", "activity change, negative = growth inhibition": 2.09}
{"compound": "Nc1ncc(-c2cc3ccccc3oc2=O)s1", "activity change, negative = growth inhibition": -16.5}
{"compound": "COC(=O)[C@H](Cc1ccccc1)NC(=O)Nc1ccc(OC)cc1", "activity change, negative = growth inhibition": -1.58}
{"compound": "CCOc1ccc(-n2cnnn2)cc1S(=O)(=O)N1CCC(C)CC1C", "note": "(configuration not stated)", "activity change, negative = growth inhibition": -5.89}
{"compound": "O=C(NC(c1ccc(-c2ccccc2)cc1)c1cnccn1)C1CCN(CCOc2ccc(Cl)cc2Cl)CC1", "note": "(configuration not stated)", "Potency": "16.4 µM (active)"}
{"compound": "COc1ccc(C(=O)NC(=S)NNC(=O)c2c(-c3ccccc3)noc2C)cc1", "activity change, negative = growth inhibition": -13.7}
{"compound": "Cc1cc(C(=O)COC(=O)CNC(=O)c2ccc(F)cc2)c(C)n1Cc1ccco1", "activity change, negative = growth inhibition": -1.26}
{"compound": "O=C1/C(=C\\c2ccc([N+](=O)[O-])cc2)CS(=O)(=O)C/C1=C/c1ccc([N+](=O)[O-])cc1", "Potency": "0.0259 µM (active)"}
{"compound": "COc1cc(C(=O)N2CCN(C)CC2)cc(OC)c1OC", "activity change, negative = growth inhibition": 9.33}
{"compound": "Nc1cc(C(=O)N2CCN(c3ccccc3Cl)CC2)ccc1N1CC2CC(C1)c1cccc(=O)n1C2", "note": "(configuration not stated)", "activity change, negative = growth inhibition": -25.3}
{"compound": "COc1ccc(C(=O)N2CCCN(C)CC2)c(OC)c1", "activity change, negative = growth inhibition": -4.48}
{"compound": "O=C(NNS(=O)(=O)Cc1ccccc1)c1ccc([N+](=O)[O-])cc1", "activity change, negative = growth inhibition": -13}
{"compound": "Cc1nc(C)c(-c2nnc(-c3cccc(S(=O)(=O)N(C)C)c3)o2)cc1C(=O)NN", "activity change, negative = growth inhibition": 1.5}
{"compound": "CCN(CC)CC(=O)c1c[nH]c2ccc(OC)cc12", "activity change, negative = growth inhibition": 5.15}
{"compound": "Cc1ccc(Nc2c(-c3ccc(Cl)cc3)nc3sccn23)c(C)c1", "activity change, negative = growth inhibition": -11.5}
{"compound": "CCCNC(=O)C[C@@H]1CC[C@@H]2[C@H](COC[C@H](O)CN2C(=O)c2cc(Cl)cc(Cl)c2)O1", "activity change, negative = growth inhibition": 15.3}
{"compound": "Cc1ccc(S(=O)(=O)N(Cc2cccc([N+](=O)[O-])c2)C(=O)N2CCN(C)CC2)cc1", "activity change, negative = growth inhibition": -7.27}
{"compound": "Cc1nnc(NC(=O)Nc2ccc(Cl)c(Cl)c2)s1", "Potency": "23.1 µM (active)"}
{"compound": "COc1ccccc1CNS(=O)(=O)CC12CCC(CC1=O)C2(C)C", "note": "(configuration not stated)", "activity change, negative = growth inhibition": -2.24}
{"compound": "C=CCn1c(SCC(=O)NCC2CCCO2)nc2sc(C)c(C)c2c1=O", "note": "(configuration not stated)", "activity change, negative = growth inhibition": -25.8}
{"compound": "Oc1ccc(-c2[nH]ncc2-c2nc3ccccc3s2)c(O)c1", "activity change, negative = growth inhibition": -5.33}
{"compound": "CCCSc1nc2c(c(=O)[nH]c(=O)n2C)n1CCc1ccccc1", "activity change, negative = growth inhibition": -12.2}
{"compound": "CC(=O)N1CCN(c2cccc(C)c2C)CC1", "activity change, negative = growth inhibition": 4.39}
{"compound": "COc1cc2c(cc1O)C(SC)=NC(C)(C)C2", "Potency": "25.9 µM (active)"}
{"compound": "COc1ccccc1NC(=O)c1ccc2nc(N3C(=O)CCC3=O)sc2c1", "activity change, negative = growth inhibition": -8.2}
{"compound": "O=c1c(NCc2cccs2)nccn1-c1ccccc1", "activity change, negative = growth inhibition": -5.85}
{"compound": "CCN(CC)CCn1cnc2c1c(=O)[nH]c(=O)n2Cc1ccccc1", "activity change, negative = growth inhibition": 5.18}
{"compound": "CCOc1ccc(CCNC(=O)Cn2nc(CC)n3c(cc4sc(CC)cc43)c2=O)cc1OCC", "Potency": "16.4 µM (active)"}
{"compound": "CNC(=O)C(=O)N/N=C/c1ccccn1", "activity change, negative = growth inhibition": -1.38}
{"compound": "COC(=O)c1ccc(NC(=O)c2cc(Cl)ccc2OC)cc1", "activity change, negative = growth inhibition": -24.8}
{"compound": "CC(=O)Nc1ccc(-c2ccnc3c2CC(C(=O)NC(C)C)O3)cc1", "note": "(configuration not stated)", "activity change, negative = growth inhibition": -23.4}
{"compound": "CCN1C(=O)[C@H]2[C@@H](c3ccc(SC4CCCCC4)c(OC)c3)N[C@@](Cc3ccccc3)(C(=O)OC)[C@H]2C1=O", "Potency": "16.4 µM (active)"}
{"compound": "COc1ccc(S(=O)(=O)N2C[C@H]3CON(C)[C@H]3C[C@H]2c2cccc(Br)c2)cc1", "activity change, negative = growth inhibition": -28.7}
